Results on 98 compounds are retold here after PubChem BioAssay AID463173 (ICCB-Longwood Screening Facility, Harvard Medical School, 2010).

About 4,300 (8.3%) of roughly 52,000 compounds were called active. The list comes from a sample in which actives are over-represented; it also holds similar structures and randomly drawn compounds. Values without a mark were called inactive. Cut-off read from the data, not from the text of the source: active = survival mostly below about 52% (no sharp cut-off); inactive = mostly above about 56%.

For this test, the system named is DeltatarO mutant. The test can be described thus: growth inhibition of S. aureus wild type versus tarO mutant, primary screen, teichoic acid synthesis inhibitors, RN4220, OD600 (AID 463173). Particulars: OD600, 18 h, hits give low values, screened at 18.75 µg/mL (by protocol).
In the case of `CC(=O)c1ccc(N2CCN(c3ccc(NC(=O)c4ccc(F)cc4)cc3C(=O)O)CC2)cc1`, the survival was 55%.

`COC(=O)Cn1c(O)c(N=NC(=O)C2COc3ccccc3O2)c2ccccc21` (stereo not drawn): the survival was 69%.

Turning to `Cc1cc(C)c(NC(=O)CSc2nc3ccccc3nc2N2CCCCC2)c(C)c1`, the survival was 39% (active).

In the case of `Cc1nn(-c2nc(-c3ccccc3)cc(C(F)(F)F)n2)c(C)c1Cl`, the survival was 5% (active).

On to `CCCC1=Nc2cc(C(=O)NCCc3ccc(OC)cc3OC)ccc2Sc2ccccc21`, for which the survival was 99%.

For the compound `Cc1c(C(=O)N2CCCCCC2)c(S(=O)(=O)Nc2ccc(OC(F)(F)F)cc2)c(C)n1C`, the survival was 113%.

With `CCn1nc(C)c(CCN(C)C(=O)Nc2cc(OC)c(OC)c(OC)c2)c1C`, the survival was 89%.

For the compound `COC(=O)CC(=O)CSc1nc(C)cc(C)c1C#N`, the survival was 80%.

On to `COc1cc(OC)c(N(C)C(=O)c2sc3nc4n(c(=O)c3c2C)CCCC4)cc1Cl`, for which the survival was 53%.

As for `COc1cccc(CNS(=O)(=O)c2cc3[nH]c(=O)c(=O)[nH]c3cc2C)c1`, the survival is 67%.

On to `O=C(NCc1ccccc1)c1ccc(NC(=O)c2nsc3ccccc23)cc1`, for which the survival is 61%.

Consider `CCC(CC)C(=O)Nc1ccc(-c2cn3cccnc3n2)cc1`, for which the survival was 91%.

On to `CC1CCc2c(nc3ncnn3c2NCCN(C)C)C1` (stereo not drawn), for which the survival is 88%.

Turning to `CC(C)(C)c1ccc(C(=O)N2CCC(c3nc4ccccc4o3)CC2)cc1`, the survival is 86%.

For the compound `CC(C)c1ccccc1NC(=O)C(Cc1c[nH]c2ccccc12)NC(=O)OC(C)(C)C` (stereo not drawn), the survival was 162%.

As to `CS(=O)(=O)N(Cc1ccccc1)c1ccc(C(=O)Nc2cccc(Cl)c2)cc1`, the survival is 36% (active).

With `COc1ccc(OCC(=O)Nc2ccc3oc(-c4ccncc4)nc3c2)cc1`, the survival was 87%.

Consider `CCC(O)(CCN1CCCCC1)c1ccccc1` (stereo not drawn), for which the survival is 80%.

Consider `COc1cccc(CNC(=O)Nc2ccc3c(c2)N(C)C(=O)c2ccccc2S3)c1`, for which the survival was 42% (active).

As for `O=C(NCC12CC3CC(CC(C3)C1)C2)c1cc2nc(-c3ccccc3)cc(C(F)(F)F)n2n1`, the survival was -4% (active).

On to `O=C(CSc1nc2c([nH]c3ccccc32)c(=O)n1-c1ccccc1)N1CCCC1`, for which the survival is 84%.

As to `CC(C)Oc1ccc(NC(=O)C2COc3ccccc3O2)cc1` (stereo not drawn), the survival was 103%.

Take `Cc1ccc(-n2c(C)cc(/C=C3\SC(=O)NC3=O)c2C)cc1`: the survival was 95%.

As for `Cc1ccc(-n2ncc3c(NCCCc4ccccc4)ncnc32)cc1`, the survival was 89%.

As to `COc1ccccc1NC(=O)CCN1CCC(C(N)=O)CC1`, the survival is 193%.

Take `CCOC(=O)c1cnc2ccc(OC)cc2c1NCCc1ccccc1`: the survival is -2% (active).

For the compound `COC(=O)c1cc2oc(C)cc2n1CC(=O)Nc1cc(Cl)ccc1OC`, the survival was 77%.

Take `CCc1cccc(NC(=O)C2CCCN2S(=O)(=O)c2ccc3c(c2)n(C)c(=O)c(=O)n3C)c1` (stereo not drawn): the survival is 85%.

Take `Cc1ccc(C)c(N2CCN(C(=O)c3cn(CC(C)C)c(=O)c4c3c3ccccc3n4C)CC2)c1`: the survival is 28%.

As to `CCOC(=O)CSc1nnc2n(-c3ccccc3)c(=O)c3c4c(sc3n12)COC(C(C)C)C4` (stereo not drawn), the survival was 74%.

For the compound `CCOc1ccc(CCNC(=O)c2c(C)oc3ncn(C)c(=O)c23)cc1`, the survival was 84%.

As for `CN(CC(=O)Nc1ccc(F)cc1F)S(=O)(=O)c1ccc(C(=O)N2CCOCC2)s1`, the survival was 88%.

As for `Cc1cccc(N(CC(=O)Nc2cccc(Cl)c2C)S(C)(=O)=O)c1C`, the survival is 61%.

On to `Cc1ccc(C)c(N2CCN(C(=O)c3cc4ccc5cccnc5c4[nH]3)CC2)c1`, for which the survival is 95%.

For `COc1ccccc1NC(=O)C1CCC(CNS(=O)(=O)c2ccc3c(c2)CC(C)N3C(C)=O)CC1` (stereo not drawn), the survival is 58%.

Regarding `CCCCOC(=O)c1cccc(NC(=O)/C=C/c2ccccc2Cl)c1`, the survival was 14% (active).

Take `Cn1c(=O)c2c(nc(SCC(=O)Nc3ccccc3F)n2Cc2ccccc2F)n(C)c1=O`: the survival is 65%.

Turning to `COc1ccc(NC(=O)CCSc2nc(-c3ccco3)cc(C(F)(F)F)n2)cc1`, the survival is 57%.

With `COc1ccc(OC)c(NC(=O)c2cnn(-c3ccc(C)cc3)c2C2CCNCC2)c1`, the survival is 92%.

`COc1ccc(Cn2cc(S(=O)(=O)c3ccc(Cl)cc3)c(=O)c3cc4c(cc32)OCO4)cc1`: the survival was 58%.

Take `COc1ccc(OC)c(NCc2cccn2-c2nnc(N3CCCCC3)s2)c1`: the survival is 93%.

As for `COc1ccc(CNC(=O)c2cc3c(-c4ccccc4F)nn(C)c3s2)c(OC)c1`, the survival was 101%.

Take `Cc1nc(N2CCOCC2)c2c(C(=O)N3CCN(c4ccc(Cl)cc4)CC3)c(C)oc2n1`: the survival was 92%.

On to `Fc1ccccc1N1CCN(c2ncc3c(n2)CCN(Cc2ccc(Br)s2)C3)CC1`, for which the survival is 66%.

Take `CCN(CC)C(=O)CSc1nc2cc3c(cc2c(=O)n1CCCCCC(=O)NCc1ccc(OC)cc1)OCO3`: the survival is -1% (active).

For the compound `COc1cc(OC)c(NC(=O)Nc2ccccc2OCc2cc(=O)n3cc(C)ccc3n2)cc1Cl`, the survival is 103%.

Regarding `CC(C)c1ccc(S(=O)(=O)NCc2ccc3c(c2)CCN3C(=O)c2ccccc2)cc1`, the survival is 87%.

For `CCc1cccc(C)c1NS(=O)(=O)c1cc2[nH]c(=O)c(=O)[nH]c2cc1C`, the survival is 80%.

Regarding `Cc1cccc(NC(=O)c2sc3nc4n(c(=O)c3c2C)N=C(c2ccc(F)cc2)CS4)c1C`, the survival is 99%.

Regarding `CCOc1ccc(CN2CCN(Cc3ccc4c(c3)c3ccccc3n4CC)CC2)cc1`, the survival was 0% (active).

For `O=C(CSc1nc(=O)[nH]c2c1CCC2)NCc1ccc(Cl)cc1`, the survival was 67%.

Regarding `CC(C)C(=O)Nc1cccc(-c2nc3ccccc3o2)c1`, the survival was 112%.

Turning to `O=C(Nc1ccc(C(=O)N2CCN(c3ccc(Cl)cc3)CC2)cc1)c1nsc2ccccc12`, the survival was 72%.

Turning to `Cc1ccsc1CN(Cc1ccco1)C(=O)c1ccc(Cl)cc1`, the survival was 34% (active).

With `CC(C)(C)NS(=O)(=O)c1ccc2oc3ccc(S(=O)(=O)NC(C)(C)C)cc3c2c1`, the survival is 86%.

Regarding `CCCCSc1ncnc2c1sc1nc(N3CCOCC3)c3c(c12)CCCC3`, the survival is 77%.

With `CCOc1ccc(-c2nc3c(c(CC)nn3-c3ccccc3)c3cc(OC)c(OC)cc23)cc1`, the survival is 78%.

Take `CCC(C)(C)NC(=O)C1CCN(S(=O)(=O)c2c(C)noc2/C=C/c2ccc(C)cc2)CC1`: the survival was 52% (active).

Consider `Cc1ccc(Cn2nnc3c(=O)[nH]c(C4CCN(S(=O)(=O)/C=C/c5ccccc5)CC4)nc32)cc1`, for which the survival is 89%.

For the compound `Cc1ccc(Cl)cc1NC(=O)c1oc2ccc(S(=O)(=O)N3CCCCCC3)cc2c1C`, the survival is 93%.

For the compound `CC1=C(C(=O)Nc2ccc(C)cc2C)C(c2sccc2C)n2ncnc2N1` (stereo not drawn), the survival is 68%.

`COc1ccc(-c2cc(C(F)(F)F)n3nc(C(=O)Nc4ccccc4SC)cc3n2)cc1OC`: the survival was 148%.

Consider `CC(C)c1ccc(C(=O)Nc2ccc(-c3nc4ccccc4s3)c(Cl)c2)cc1`, for which the survival is 216%.

In the case of `CCOCCCNC(=O)c1c(NC(=O)c2cc(=O)c3ccccc3o2)sc2c1CCC2`, the survival is 48%.

As for `Cc1cc(NCCN(C)C)n2nc(C)c(-c3ccccc3)c2n1`, the survival was 93%.

As to `Cc1n[nH]c(=S)n1CC1CCCO1` (stereo not drawn), the survival was 77%.

Take `Cc1ccc(-c2nc(CNC(=O)Nc3ccccc3)c(C)o2)cc1`: the survival is 71%.

Consider `Cc1ccc2c(=O)cc(C(=O)Nc3c(C(=O)Nc4cccc(Cl)c4)oc4ccccc34)oc2c1`, for which the survival is 36% (active).

`COc1ccc(CNC(=O)CCc2c(C)nc3cc(-c4ccc(OC)cc4OC)nn3c2C)cc1`: the survival was 121%.

As to `CC(=O)NCCc1nc2ccccc2n1CCCCOc1ccc(Cl)cc1`, the survival is 61%.

In the case of `COc1ccc(C(=O)Nc2ccccc2C(=O)NC(C(=O)O)C(C)C)cc1` (stereo not drawn), the survival is 84%.

As for `Cc1ccc(CNC(=O)c2sc3nc(-c4ccccc4)cn3c2C)cc1`, the survival is 123%.

Turning to `CCOC(=O)c1c(NC(=O)c2ccc(S(=O)(=O)N(CC(C)C)CC(C)C)cc2)sc2c1CCN(C(=O)OCC)C2`, the survival is 124%.

`CCC(=O)Nc1ccccc1-c1nc2ccccc2n(C(CC)C(=O)Nc2cccc(C(C)=O)c2)c1=O` (stereo not drawn): the survival was 91%.

For the compound `COCCNC(=O)c1ccc2c(=O)n(CCOC)c(SCC(=O)c3c[nH]c4ccccc34)nc2c1`, the survival was 17% (active).

As for `CCOC(=O)c1sc(NC(=O)/C=C/c2ccc(C(C)C)cc2)c(C(=O)OCC)c1C`, the survival is 52%.

Consider `O=C(Cn1c(=O)oc2cc(S(=O)(=O)N3CCCCCC3)ccc21)Nc1ccc(F)cc1F`, for which the survival is 84%.

Consider `C=Cc1ccc(CN2C(=O)N(c3cccc(Cl)c3)S(=O)(=O)c3ccccc32)cc1`, for which the survival was 64%.

`CCOC(=O)CNC(=O)Nc1cc(C(=O)NCc2ccccc2OC)ccc1N1CCCC1`: the survival was 80%.

In the case of `CCOC(=O)c1noc2ncnc(Nc3cccc(OC)c3)c12`, the survival was 73%.

For the compound `Cc1ccc(N2C(=O)c3n[nH]c(C)c3C2c2ccccc2Cl)cc1` (stereo not drawn), the survival is 120%.

With `COc1ccc2cc(C#N)c(N3CCCN(C(=O)/C=C/C(=O)O)CC3)nc2c1`, the survival is 105%.

Regarding `CCOc1nc(NCCO)nc(NCCC2=CCCCC2)n1`, the survival was 67%.

In the case of `O=C(Nc1nnc2n1CCS2)c1ccccc1C(F)(F)F`, the survival is 93%.

Regarding `Cc1ccc(C)c(CN2C(=O)c3ccccc3S(=O)(=O)c3ccc(C(=O)N4CCN(Cc5ccccc5)CC4)cc32)c1`, the survival was 59%.

On to `Cc1ccc(Nc2cc(C)c(C#N)c3nc4ccccc4n23)c(C)c1`, for which the survival is 38% (active).

Turning to `Cc1ccc2nc(-c3ccc(F)cc3)c(NC(C)(C)CC(C)(C)C)n2c1`, the survival is 12% (active).

Take `COc1ccccc1N1CCN(C(=O)c2c3c(nc4ccccc24)C(=O)N(C2CCCCC2)C3)CC1`: the survival is 94%.

Take `COc1ccc(NC(=O)CCc2c(C)nn(-c3ccc(N4CCCCC4)nn3)c2C)cc1Cl`: the survival was 87%.

Turning to `COc1cccc(C(=O)Nc2ccc3oc(-c4ccc5ccccc5c4)nc3c2)c1`, the survival was 55%.

In the case of `CCN(c1ccccc1)C(CNS(=O)(=O)c1ccccc1)c1ccccc1` (stereo not drawn), the survival was 71%.

Turning to `Cc1ccc(NC(=O)CCS(=O)(=O)c2ccc3nc(C)sc3c2)cc1`, the survival is 34% (active).

With `Cc1ccc(C)c(CSc2ccc3nnc(CCNS(=O)(=O)c4ccccc4)n3n2)c1`, the survival was 75%.

Take `O=C(NCc1ccccc1Cl)c1cc2ccccc2o1`: the survival is 74%.

In the case of `O=C(Nc1nnc(S(=O)(=O)N2CCCC2)s1)c1ccccc1F`, the survival was 28% (active).

For `CCOC(=O)c1cc(S(=O)(=O)N2CCN(c3cccc(OC)c3)CC2)[nH]n1`, the survival is 108%.

Turning to `Cc1nc2c(cnn2-c2ccccc2)c(=O)n1-c1ccccc1`, the survival was 73%.

As to `CC(C)CC(=O)N1c2nc(C(C)C)nn2C2(CCCCC2)[C@@H]2CCCC[C@@H]21`, the survival was 79%.
